Sampled rows, rich in hits. Any-hit rate of the full collection: about 3.5%.
TEAD-YAP block = TEAD-YAP interaction inhibition; hit rate 1.4% among 640,000; HEK-TIYL cells, TEAD-Gal4/YAP UAS-luciferase luminescence; AID 1259422; inhibition, % at 9.12 µM; in the data active means inhibition above about 32%;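 further: 0% = median of test compound wells and 100% = reference inhibitor wells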
FBW7 act = activators of human E3 ligase FBW7; normalized activity (activation), % at 26.1 µM; Q969H0; AlphaScreen FBW7–phospho-cyclin E peptide binding, activator screen; hit rate 0.13% among 650,000; AID 1259310; in the data active means normalized activity above about 1.9%;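 further: purified mutant Fbw7 with reduced substrate affinity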
MITF primary = human MITF inhibition, primary screen; AlphaScreen MITF homodimerization, bead proximity signal; inhibition, % at 2.6 µM; hit rate 0.91% among 650,000; in the data active means inhibition above about 50%;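 further: 0% = vehicle wells with protein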
Target sequence (O75030 whole entry, looked up): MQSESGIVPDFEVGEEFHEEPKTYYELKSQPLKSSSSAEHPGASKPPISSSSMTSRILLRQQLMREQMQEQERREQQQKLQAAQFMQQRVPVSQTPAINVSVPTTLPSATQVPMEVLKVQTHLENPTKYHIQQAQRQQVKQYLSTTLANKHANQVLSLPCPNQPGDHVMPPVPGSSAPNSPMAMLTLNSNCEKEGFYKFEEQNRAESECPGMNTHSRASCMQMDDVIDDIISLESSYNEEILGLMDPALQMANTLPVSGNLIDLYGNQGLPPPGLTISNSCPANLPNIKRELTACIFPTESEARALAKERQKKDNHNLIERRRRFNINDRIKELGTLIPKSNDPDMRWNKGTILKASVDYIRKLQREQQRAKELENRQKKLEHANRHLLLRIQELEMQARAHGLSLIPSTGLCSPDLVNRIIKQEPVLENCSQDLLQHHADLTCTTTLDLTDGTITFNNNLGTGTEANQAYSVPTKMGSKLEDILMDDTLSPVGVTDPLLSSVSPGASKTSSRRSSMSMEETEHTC
GPR151 ag = activates the human receptor GPR151; Q8TDV0; PathHunter beta-arrestin GPR151 cells, luminescence; activation, % at 11.2 µM; hit rate 1% among 650,000; AID 1508602; in the data active means activation above about 4.9%;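 further: 0% = median of compound wells and 100% = cells with positive control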
An asterisk follows results filed as active.

SMILES	TEAD-YAP block	FBW7 act	MITF primary	GPR151 ag
CC(=O)c1ccc2c(c1)[C@@H]1C=CC[C@@H]1[C@H](c1cc3c(cc1Br)OCO3)N2	53*	0	-2	-1
Cc1ccc2nc(C)c(C(=O)NC(c3ccccc3)C(F)(F)F)n2c1 (centres undefined)	0	0	-9	0
O=c1[nH]c2ccccc2c(=O)n1CCCN1CCOCC1	-1	0	11	-1
CCc1ccc(CNC(=O)C(=O)NCCc2ccccc2)cc1	0	0	-9	-1
Cc1cc(S(=O)(=O)NCc2ccncc2)c(C)cc1Br	32	1	13	0
CCOC(=O)CSC1=C(C#N)C(c2cccc(Cl)c2)CC(=O)N1 (centres undefined)	66*	0	7	-1
COC(=O)CN(c1ccc(C)cc1)S(=O)(=O)c1ccc(C)cc1	10	0	19	0
c1ccc(CN2CCC(Nc3cc(-c4csc5ccccc45)ncn3)CC2)cc1	9	0	2	1
CN(C)CCN(C(=O)c1cccs1)c1nc2ccc(F)cc2s1	-41	0	18	-1
OCCNc1c2ccccc2nc2ccccc12	71*	0	3	0
Cn1cnn(CN2CCN(c3ccccn3)CC2)c1=S	-1	1	22	-1
Oc1c(CN2CCOCC2)ccc2ccccc12	5	0	13	0
CCOc1cc(C(=O)NCCCCc2ccccc2)cc(OCC)c1OCC	1	1	17	2
CCOc1ccccc1C(=O)Nc1nnc(CCc2ccccc2)s1	34*	0	-5	-2
O=[N+]([O-])c1ccc(/C=C/c2ccc(O)cc2)cc1	49*	0	4	-11
O=[N+]([O-])c1ccc(N2CCN(Cc3ccoc3)CC2)cc1	-1	0	8	0
CCC1CN(Cc2cccnc2)Cc2ccc(Cl)cc2O1 (centres undefined)	5	0	22	0
COc1cccc(C(=O)Nc2cccc(OC(=O)c3ccc(C)c(S(=O)(=O)N4CCOCC4)c3)c2)c1	36*	0	12	0
CC(=O)N1CCc2c(sc(NC(=O)/C=C/c3ccccc3Cl)c2C#N)C1	50*	0	-3	1
O=C(Nc1ccc(S(=O)(=O)Nc2ccccn2)cc1)c1ccccc1[N+](=O)[O-]	5	0	17	-1
COc1ccc(N2CCN(c3nc(C)nc4sc5c(c34)CCCC5)CC2)cc1	11	1	16	4
COc1cccc(CSc2nncn3c2cc2oc(C)cc23)c1	-5	24*	6	-1
CCN(CC)c1ccc(C(=O)Nn2c(-c3cccc(C)c3)nc3ccccc3c2=O)cc1	4	0	-12	2
Cc1ccc(OCC(=O)N2CCOc3ccc(C(C)(O)CN(C)C)cc3C2)cc1 (centres undefined)	2	0	-8	-1
COc1ccc(Cn2c(=O)[nH]c3c(C(N)=O)nc(-c4cccc(C)c4)nc32)cc1	7	0	0	0
SMILES	TEAD-YAP block	FBW7 act	MITF primary	GPR151 ag
CC(C)SC1=NSC2=NC(=O)/C(=C\c3ccc([N+](=O)[O-])o3)C(=N)N21	-3	0	72*	0
Cc1cc(NC(=O)c2ccc3c(c2)OCCO3)no1	79*	1	8	-6
NC(=O)c1c(NC(=O)CSc2nc(-c3ccccc3)cn2N)sc2c1CCC2	36*	0	-2	1
Cc1cc(C)c(S(=O)(=O)NCc2ccncc2)c(C)c1	46*	0	-6	0
COc1ccc(CCNc2nc(-c3ccc(C(=O)NC4CC4)cc3)nc3c2ncn3C2CCCCC2)cc1	51*	0	7	1
O=C(Nc1cccc(N=Cc2cc([N+](=O)[O-])cc([N+](=O)[O-])c2O)c1)c1ccco1	-2	0	13	0
COc1cccc(/C=N/Nc2nc3ccccc3nc2C)c1O	63*	0	-92	-1
CCOCCCNC(=O)c1ccc2nc(-c3ccccc3)c(-c3ccccc3)nc2c1	12	0	-10	3
COc1ccc(CCNc2cc(-c3csc4ccccc34)nc(N)n2)cc1	57*	1	8	2
Cc1csnc1NC(=O)c1c(N)nc2c(c1C(F)(F)F)OC1=C(CCC1)O2	96*	0	6	1
CC(C)(O)C(=O)/C=C/c1cccc([N+](=O)[O-])c1	48*	0	0	-1
COc1ccc(OC)c(Nc2cc(C)nc3nc(C)nn23)c1	34*	0	2	0
CCCN(CCC)c1nc(N)ncc1[N+](=O)[O-]	59*	0	5	-1
CC(C)(C)c1ccc(NC(=O)c2scc3c2CCCC3)cc1	33*	0	-17	0
Cc1cccc2nc(NC(=O)c3ccc(Oc4ccccc4)cc3)sc12	52*	0	-14	1
S=C(NCC1CCCO1)Nc1ccc(I)cc1 (centres undefined)	-45	0	1	2
CC(C)c1ccc(N/C=C/C(=O)c2ccco2)cc1	78*	0	-20	-1
CCOc1ccc(NC(=O)CSc2nc3ccccc3c(=O)n2NC(=O)c2ccc(OC)cc2)cc1	54*	0	7	2
Cc1[nH]n(-c2cccc(Cl)c2)c(=O)c1C1CC(=O)N(c2ccccc2)C1=O (centres undefined)	11	0	6	0
CCn1nc(CN)c2ccccc2c1=O	43*	0	0	1
CCOc1ccc2nc(N3CCC(C(=O)N4CCC(C(N)=O)CC4)CC3)sc2c1	19	0	1	-1
COc1ccc2nc3sc(C(=O)N4CCN(c5ccccc5OC)CC4)c(N)c3cc2c1	-2	0	0	-1
COc1cc(S(=O)(=O)Nc2cccc3cn[nH]c23)ccc1F	52*	0	-6	-1
COc1ccc(C2NC(=S)NC(C)=C2C(=O)c2ccccc2)cc1 (centres undefined)	57*	0	17	-2
CC(C)N(CCNc1nc(Nc2ccc(N3CCOCC3)cc2)nc2c1ncn2-c1ccsc1)C(C)C	39*	0	-2	-2
SMILES	TEAD-YAP block	FBW7 act	MITF primary	GPR151 ag
CCOc1ccc(-c2ncccc2O)cc1	-37	0	18	0
O=[N+]([O-])c1ccc(N2CCCCC2)cc1N1CCc2ccccc2C1	9	0	10	1
O=C(O)c1cc2c3c(c1)C1C=CCC1C(c1ccccc1)N3CC1CC=CC21 (centres undefined)	13	0	56*	1
C=CCN=C1NN=C(c2cc(C)n(CCOC)c2C)CS1	95*	0	5	-7
CN1CCN(c2cc(NCC(=O)O)c3c4c(onc24)-c2ccccc2C3=O)CC1	-28	0	42	0
NNC(=O)c1cc(-c2ccccc2)n(-c2ccccc2)n1	-1	0	-17	-1
O=C(c1nn2c(C(F)(F)F)cc(-c3ccc(Br)cc3)nc2c1Cl)N1CCc2ccccc2C1	-5	0	10	0
Cc1cc(C(=O)COC(=O)c2ccc(O)cc2O)c(C)n1-c1ccccc1	64*	0	9	-1
CN1CCN(c2ccc(-c3cccc(C(=O)NCc4nc5ccccc5[nH]4)n3)cc2)CC1	49*	0	13	2
Cc1nc2ccccc2c(=O)n1CC(=O)N1CCOCC1	6	1	10	-1

Screening data from PubChem.
